Data on 40 molecules can be found in PubChem BioAssay.

Unmarked numbers belong to inactive results. How the calls were made is not given here.

Pantothenate synthetase (Mycobacterium tuberculosis (strain ATCC 25618 / H37Rv)), sequence (P9WIL5 whole entry, looked up): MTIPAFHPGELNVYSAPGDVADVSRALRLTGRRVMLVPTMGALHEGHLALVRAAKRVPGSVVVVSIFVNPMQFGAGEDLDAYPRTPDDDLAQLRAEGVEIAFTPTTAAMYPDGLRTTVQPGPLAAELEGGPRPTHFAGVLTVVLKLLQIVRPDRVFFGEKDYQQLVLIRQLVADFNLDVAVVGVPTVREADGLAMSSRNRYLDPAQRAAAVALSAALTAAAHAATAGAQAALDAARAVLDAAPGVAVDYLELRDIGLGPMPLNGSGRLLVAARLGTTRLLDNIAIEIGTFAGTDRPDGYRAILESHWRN

The assay concerns the target Pantothenate synthetase (Mycobacterium tuberculosis (strain ATCC 25618 / H37Rv)) (UniProt P9WIL5). The assay is described as follows: Recombinant Mtb pantothenate synthetase (PanC) inhibitors, coupled enzyme, confirmatory (AID 375).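 Further: 0% = full reaction with vehicle and 100% = no enzyme background.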 To be noted: coupled enzyme assay; at 10 µM, active compounds read high.
Broadly, the inhibition is the drop in the measured response relative to a control, in per cent. Turning to `O=C(COc1ccccc1)Nc1nc2ccccc2[nH]1`, the inhibition was 0%.
With `COc1cccc(C2=NOC(C(=O)N3CCN(c4ccccc4)CC3)C2)c1OC` (stereo not given), the inhibition is 1%.
On to `CCCCc1ccc(NC(=O)N[C@H](C(=O)O)C(C)CC)cc1` (stereo not given in full), for which the inhibition is 0%.
Turning to `CC(C)CNS(=O)(=O)c1ccc(OCC(=O)Nc2ccc3c(c2)OCO3)c(Cl)c1`, the inhibition was 6%.
For `CCn1cnc2cc(NCc3cccc(OC)c3O)ccc21` the value was 12%; for `COc1ccc(-c2[nH]c(-c3cccc(OC)c3)nc2SCC(=O)NCc2ccco2)cc1`, 1%; for `CN(Cc1cnn(C)c1)C(=O)c1cc2ccccc2oc1=O`, 3%.
On to `CC(=O)N1C(=O)c2cccc3cccc(c23)C(=O)N1C(C)=O`, for which the inhibition is 0%.
For `CCCCC(c1nnnn1C1CCCC1)N1CCN(C2CCCCC2)CC1` (stereo not given) the value was 1%; for `O=C(NC1CC1)c1cccc(Nc2ccc(-c3ccc4c(c3)OCCO4)nn2)c1`, 1%.
Regarding `Cc1ccc(S(=O)(=O)c2nc(-c3ccco3)oc2SCC(=O)NCC2CCCO2)cc1` (stereo not given), the inhibition was 0%.
As for `O=C(Cn1cc2c(n1)CCCCC2)N1CCc2ccccc2C1`, the inhibition is 0%.
`O=S(=O)(Cc1ccccc1)N1CCN(Cc2ccccc2)CC1`: the inhibition is 5%.
As for `CCOc1ccc(-n2c(=O)cc(N3CCN(c4ccccc4)CC3)[nH]c2=O)cc1`, the figure is 0%; as for `CC(=O)Nc1ccc(NS(=O)(=O)c2ccc(Cl)c(C(=O)O)c2)cc1`, 1%.
As for `COc1c(Br)cc2c(C)c(C(=O)O)oc2c1Br`, the figure is 2%.
As for `O=C(NCc1ccccn1)C(C(=O)c1ccc(F)cc1)n1ccccc1=O` (stereo not given), the figure is 5%; as for `N#Cc1nc(COc2ccccc2)oc1NCCN1CCOCC1`, 0%; as for `CN1CCCN(C(c2ccccc2)c2ccc(Cl)cc2)CC1` (stereo not given), 0%.
Consider `O=C(Nc1cccc2ncccc12)c1ccc2c(c1)OCCO2`, for which the inhibition was 0%.
In the case of `Cc1nc2ccccc2c2oc(C(=O)NCc3ccccn3)cc12`, the inhibition is 2%.
In the case of `CCn1c(SCC(=O)Nc2nccs2)nnc1-c1ccncc1`, the inhibition is 4%.
`CC1CCc2nn(CC(=O)NCCN3CCOCC3)cc2C1` (stereo not given): the inhibition was 0%.
Take `CS(=O)(=O)NCC(c1cccnc1)N1CCN(c2ccc(F)cc2)CC1` (stereo not given): the inhibition is 1%.
With `Cc1c(NC(=O)C2CCCNC2=O)c(=O)n(-c2ccccc2)n1C` (stereo not given), the inhibition was 0%.
In the case of `COC(=O)c1ccc2c(=O)n(NC(C)=O)c(=S)[nH]c2c1`, the inhibition is 0%.
For `O=C(COc1ccc(S(=O)(=O)N2CCCC2)cc1Cl)NC1CC1` the value was 8%.
Regarding `COc1ccc(/C=C(/C#N)c2cccnc2)cc1OC`, the inhibition was 8%.
`CCOC(=O)Nc1ccc(OC)cc1S(=O)(=O)N1CCCCC1`: the inhibition is 0%.
As to `O=C(NCCc1cccc(Cl)c1)c1cccnc1`, the inhibition is 12%.
As for `CCOc1ccc(N2CC(C(=O)Nc3ccccc3OC)CC2=O)cc1` (stereo not given), the figure is 0%; as for `CCCCOc1cc(C(=O)NCCN(CC)CC)c2ccccc2n1`, 0%.
Regarding `C/C=C/Cn1c(Br)nc2c1c(=O)[nH]c(=O)n2C`, the inhibition was 0%.
In the case of `CCN(CC)S(=O)(=O)c1ccc2c(c1)nc(SCn1nnc3ccccc3c1=O)n2CC`, the inhibition was 0%.
Take `COc1ccc(C)cc1-n1c(N)c(C#N)c(C#N)c1-c1ccc(OC)c(OC)c1OC`: the inhibition was 4%.
`Cc1cc(Nc2ccc(N3CCC(C)CC3)cc2)n2ncnc2n1`: the inhibition is 0%.
In the case of `CCOC(=O)c1cc(CC)sc1NC(=O)CCC(=O)O`, the inhibition was 2%.
As for `CCOC(=O)c1cc2sccc2n1CC(=O)Nc1ccc2c(c1)OCCO2`, the inhibition was 0%.
For `CCOC(=O)C1=C(O)CCn2c1nc1ccccc12`, the inhibition was 2%.
Take `COC(=O)c1ccccc1NC(=O)C1CC=CCC1C(=O)O` (stereo not given): the inhibition was 0%.
